# Measurements published in the supplement of paper PMC12636033.
# ± gives the standard deviation of the averaged measurements. The full ranking holds about 33,000 sequences; the median of “E-score (rank enrichment, -0.5 to 0.5)” is about -0.0043, and the highest 2% start at about 0.24. Shown is part of a subset that was picked to be rich in the highest values.
# Test system: 2Sp-muMax20 (muMax20 with two 2,6-bis(methyl)pyridine Cys staples)
# Assay: PBM 8-mer E-score (E-score (rank enrichment, -0.5 to 0.5)); higher = stronger preferential binding
# Description: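 Protein binding microarray (universal PBM chip covering all 10-mers in fixed probe flanks) with chemically synthesized human Max(13-93) bHLH-LZ analogs (not full-length Max) bearing noncanonical residues (hArg, Tha, Aib, Nle at 65) and aromatic Cys staples. Read-out per 8-mer (and its reverse complement): E-score (rank-based enrichment, -0.5 to 0.5) and Z-score of median probe intensity.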
row,Sequence,PBM 8-mer E-score
1,ACACCAGA,-0.0516 ± 0.0077
2,ACCGCGTA,-0.0143 ± 0.044
3,AGATATAC,0.146 ± 0.046
4,GGCAGTAC,0.105 ± 0.086
5,ATATTCAA,0.157 ± 0.012
6,AATCAGCT,0.279 ± 0.013
7,ATCATGTA,0.113 ± 0.059
8,CGTATAAG,0.0589 ± 0.0073
9,ACTACTAT,0.146 ± 0.12
10,ATTGGGCC,0.00386 ± 0.043
11,ATTACATG,0.242 ± 0.037
12,ACCACATG,0.318 ± 0.0037
13,ATTTTCAC,0.0326 ± 0.0074
14,AATTAGTC,0.0516 ± 0.035
15,ACGGGTGC,-0.0393 ± 0.032
16,CTAACATC,0.0136 ± 0.022
17,CGACGTGC,0.00092 ± 0.063
18,GATATATA,0.204 ± 0.027
19,AATTTTCA,0.146 ± 0.05
20,AAACTTGA,0.17 ± 0.089
21,ACACTATA,0.0551 ± 0.059
22,CGTGGCAA,-0.135 ± 0.016
23,CTCGCCGC,-0.0225 ± 0.15
24,ATTACAGG,0.312 ± 0.042
25,ACACATGT,0.326 ± 0.044

row,Sequence,PBM 8-mer E-score
1,ATGCAATA,0.246 ± 0.0094
2,TTACATAA,0.259 ± 0.0094
3,CCCCCAGC,-0.295 ± 0.034
4,AGGGACCT,-0.13 ± 0.0014
5,ATCTTAAT,0.165 ± 0.044
6,CAAGATAA,0.276 ± 0.014
7,ATTGCAAC,0.0277 ± 0.07
8,ACAAGTGT,-0.0219 ± 0.043
9,GTAGAGAA,-0.00059 ± 0.14
10,CCAAACGA,-0.105 ± 0.068
11,ATATGGGG,0.239 ± 0.024
12,ACCTTTGG,-0.277 ± 0.058
13,AATAAATA,0.0526 ± 0.066
14,GTTTTATA,0.168 ± 0.13
15,GTCCAAAA,-0.0163 ± 0.058
16,GGACGCAA,0.0641 ± 0.04
17,AAGTGGGG,0.1713 ± 0.001
18,ATTTCAGA,0.0234 ± 0.035
19,ACATCATA,0.244 ± 0.064
20,ACCCCTAA,0.163 ± 0.11
21,ATATCAGG,0.239 ± 0.032
22,GTATCAAA,0.167 ± 0.037
23,AGACGTGC,-0.145 ± 0.021
24,ACGCATAG,-0.0802 ± 0.035
25,ATACTAGC,0.117 ± 0.075

row,Sequence,PBM 8-mer E-score
1,CGATGTGA,0.0746 ± 0.018
2,AAGTTCTA,0.0127 ± 0.022
3,TACTTCAA,0.243 ± 0.013
4,AAACCCCA,0.293 ± 0.022
5,ACTGCTGC,0.0474 ± 0.025
6,AATGAATT,0.179 ± 0.031
7,GCATGTAC,0.2075 ± 0.0014
8,ATGCATTG,0.165 ± 0.0071
9,CACGCGGG,0.187 ± 0.091
10,ACATAATA,0.262 ± 0.075
11,TACGTGAA,0.0426 ± 0.043
12,AGGCGAAA,-0.0363 ± 0.041
13,CCTTTAAC,-0.0714 ± 0.012
14,AGATAAAC,0.00083 ± 0.061
15,CCCCTCCG,-0.0068 ± 0.12
16,TCCAACGA,-0.0483 ± 0.18
17,AGGCACTC,-0.155 ± 0.0063
18,CGGCACCC,-0.139 ± 0.13
19,AACCACGA,0.118 ± 0.035
20,CATGTTTC,0.0659 ± 0.0045
21,ATACACCC,-0.00554 ± 0.027
22,ACAGATGG,0.0291 ± 0.022
23,CGGCCTTC,-0.124 ± 0.097
24,CAATATGG,0.244 ± 0.044
25,ATATTAAA,0.2641 ± 0.001

row,Sequence,PBM 8-mer E-score
1,CATGATTA,0.24 ± 0.025
2,AATCATGA,0.124 ± 0.13
3,AAAGCTGG,0.0243 ± 0.073
4,CACATTCG,0.00422 ± 0.036
5,AACATATG,0.0968 ± 0.03
6,AAGCATGG,0.221 ± 0.0031
7,CCACTGAA,-0.0273 ± 0.065
8,ACGAACTA,-0.0202 ± 0.1
9,TGGATACA,0.213 ± 0.13
10,CAAAACTA,0.103 ± 0.013
11,TATGTCAA,0.224 ± 0.067
12,ATTATGTA,0.252 ± 0.063
13,CTTCCCCA,0.0675 ± 0.046
14,ACACGCGC,0.118 ± 0.046
15,GAAATTTC,0.114 ± 0.052
16,CCTTATGC,0.0835 ± 0.078
17,CGAAGGAA,-0.209 ± 0.023
18,AACGTTGG,-0.0574 ± 0.07
19,CACATCTG,-0.0474 ± 0.049
20,AATATTAG,0.243 ± 0.026
21,ACTCCTAG,-0.146 ± 0.087
22,CTATACTA,0.113 ± 0.12
23,TGGGCCAA,-0.0226 ± 0.046
24,ATTTGGGA,0.173 ± 0.068
25,GCACTCAA,-0.0947 ± 0.092

row,Sequence,PBM 8-mer E-score
1,ATCAATCG,0.16 ± 0.038
2,GACCGACA,-0.18 ± 0.052
3,ACAATAAA,0.256 ± 0.012
4,CAATTATA,0.176 ± 0.028
5,AGGTCTCC,-0.0447 ± 0.033
6,ACAAGATG,0.115 ± 0.02
7,AGTATATA,0.273 ± 0.03
8,GCTGCTGA,-0.206 ± 0.048
9,GTAATTGA,0.0816 ± 0.034
10,GAAACGGC,-0.0635 ± 0.06
11,AACAAATA,0.212 ± 0.063
12,GGTATCTA,-0.00749 ± 0.008
13,ACACAAAG,0.206 ± 0.045
14,AATACAAC,0.221 ± 0.053
15,AATTTGGG,0.254 ± 0.017
16,CTTATAAA,0.184 ± 0.071
17,AATATGGT,0.0878 ± 0.052
18,ACGCATGG,0.13 ± 0.026
19,GTATGACA,0.158 ± 0.0027
20,AGGGCGGG,0.311 ± 0.011
21,GCACCTAC,-0.194 ± 0.0063
22,AAAGCGCA,0.18 ± 0.0096
23,GCTGTTCA,0.0277 ± 0.084
24,AAATGCTA,0.251 ± 0.058
25,AGTTTCAA,-0.0457 ± 0.0064

row,Sequence,PBM 8-mer E-score
1,CAGGGGGA,0.00992 ± 0.059
2,CGAATCAA,0.241 ± 0.054
3,CTGTCATA,0.179 ± 0.043
4,TGTGCACA,0.0196 ± 0.045
5,AACGCGCG,0.263 ± 0.023
6,CACTCAAG,0.0104 ± 0.039
7,TCGCGCGA,0.265 ± 0.11
8,AAACGGTG,-0.0442 ± 0.0089
9,CTTGCTAA,-0.0836 ± 0.038
10,AACTATTA,0.169 ± 0.027
11,CCTGGCTC,-0.193 ± 0.028
12,CACTATAG,0.243 ± 0.038
13,CGAGGGGA,0.021 ± 0.025
14,ATATTCAG,0.126 ± 0.074
15,ACACCATG,0.0073 ± 0.025
16,ACATAATC,0.109 ± 0.04
17,CTAGGACC,-0.182 ± 0.025
18,AACCCATG,0.139 ± 0.032
19,TCAGGGGA,0.143 ± 0.019
20,CCATTATA,0.257 ± 0.045
21,CGCGCAGC,-0.126 ± 0.023
22,AGCATGCG,0.275 ± 0.0033
23,GTGCCCAC,-0.0178 ± 0.036
24,AGTGCCCG,-0.183 ± 0.011
25,CTGTCTAC,-0.085 ± 0.0076

row,Sequence,PBM 8-mer E-score
1,ACACGTGA,0.412 ± 0.034
2,AATAATGA,0.238 ± 0.017
3,CGACCACC,-0.142 ± 0.0047
4,ATTACATA,0.0685 ± 0.037
5,TATTTAAA,0.155 ± 0.05
6,AAGATATC,0.211 ± 0.14
7,TACTACTA,0.247 ± 0.058
8,CATGAGCA,-0.0267 ± 0.017
9,CCGAGCTC,-0.137 ± 0.0056
10,CGTAGTTC,-0.126 ± 0.036
11,CACGCGCC,0.262 ± 0.027
12,ATAACTTA,0.14 ± 0.043
13,ACATGTCC,0.151 ± 0.033
14,ATAATTTA,0.284 ± 0.12
15,CATAATGG,0.153 ± 0.026
16,GATTGATA,0.115 ± 0.015
17,CCGTGACG,-0.127 ± 0.12
18,ATCCAAGA,-0.0976 ± 0.054
19,AAAAAGCA,0.206 ± 0.014
20,CATATAAC,0.228 ± 0.076
21,GCCCCAAA,0.188 ± 0.0029
22,AGGATCAA,-0.0715 ± 0.043
